Measurements as given in PubChem BioAssay AID1543 (National Center for Advancing Translational Sciences (NCATS), 2009).
Records with an inconclusive call do not appear. Values without a mark were called inactive. Calls of active or inactive are those of the source. Calls come from the whole dose curve; as a rule, active = well fitted activation curve with a large enough effect; inconclusive = small, poorly fitted or top-dose-only effect, or effect the other way; inactive = flat fitted curve, though single readings scatter.

target: Pyruvate kinase PKLR (Homo sapiens) (UniProt P30613); assay: Secondary assay for Activators of Human Reticulocyte Pyruvate Kinase; settings: purified hPK-R, LDH-coupled NADH fluorescence kinetic; series mostly up to 57.5 µM; activation: at the top concentration
Sequence (P30613 whole entry, looked up): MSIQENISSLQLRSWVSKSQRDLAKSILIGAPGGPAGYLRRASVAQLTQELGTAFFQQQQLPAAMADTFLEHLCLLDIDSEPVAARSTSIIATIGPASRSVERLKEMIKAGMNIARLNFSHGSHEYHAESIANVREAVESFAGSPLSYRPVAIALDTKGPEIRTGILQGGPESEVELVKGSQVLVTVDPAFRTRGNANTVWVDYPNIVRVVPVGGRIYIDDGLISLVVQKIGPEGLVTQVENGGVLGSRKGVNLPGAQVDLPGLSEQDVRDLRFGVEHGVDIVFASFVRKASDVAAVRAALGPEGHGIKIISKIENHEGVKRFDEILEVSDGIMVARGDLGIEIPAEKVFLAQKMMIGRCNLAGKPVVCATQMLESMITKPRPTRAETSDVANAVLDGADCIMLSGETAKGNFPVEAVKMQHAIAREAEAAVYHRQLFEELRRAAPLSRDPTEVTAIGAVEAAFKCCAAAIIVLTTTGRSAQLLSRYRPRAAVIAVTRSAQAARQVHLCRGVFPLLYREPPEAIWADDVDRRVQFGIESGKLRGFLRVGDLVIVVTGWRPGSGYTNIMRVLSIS
Excerpt: Confirmatory assay NIH Chemical Genomics Center [NCGC] Wael M. Rabeh, Lyudmila Nedyalkova and Hee-Wan Park [Structural Genomics Consortium, 100 College St. Toronto, Ontario, Canada] NCGC Assay Overview: Human pyruvate kinase reticulocyte (hPK-R) enzyme was supplied as a highly purified (>95% pure) preparation from Structural Genomics Consortium in Toronto (Ontario, Canada) and a secondary assay was used to evaluate compounds. This assay couples the formation of pyruvate from hPK-R using lactate dehydrogenase (LDH) and NADH. The depletion of NADH is followed in a fluorescent-based kinetic assay that follows the formation of pyruvate to lactate, as catalyzed LDH. Pyruvate kinase substrates, PEP and ADP, were present in the assay at 0.1 mM and 4 mM respectively. In this kinetic assay initial rates were determined by following the fluorescence of NADH depletion.
NCGC Assay Protocol Summary: Three uL of substrate mix (final concentration, 50 mM Tris-Cl pH 8.0, 200 mM KCl, 15 mM MgCl2, 0.1 mM PEP, 4.0 mM ADP, and 0.2 mM NADH) was dispensed into black-solid 1536 well plates. 23 nL of compounds were delivered by a pin tool and 1 uL of enzyme mix (final concentrations, 10 nM hPK-R and 1 uM of LDH) was added. Plates were immediately placed in ViewLux (Perkin Elmer) and NADH fluorescence was determined at 30 second exposure intervals for between 3 and 6 minutes. Data were normalized to the uninhibited and EC100 activation using known activators such as fructose-bis-phosphate.

| Structure (SMILES) | activation | Potency |
| --- | --- | --- |
| C[C@H]1CN(S(=O)(=O)c2c(F)cccc2F)CCN1S(=O)(=O)c1ccc2c(c1)OCCO2 | 11.4% | – |
| O=S(=O)(c1cccc(F)c1)N1CCN(S(=O)(=O)c2ccc3c(c2)OCCO3)CC1 | 11% | – |
| Cn1c2cc(C=O)sc2c2cnn(Cc3ccccc3F)c(=O)c21 | – | 398 nM (active) |
| O=S(=O)(c1ccc2c(c1)OCCO2)N1CCN(S(=O)(=O)c2c(F)cccc2F)CC1 | -2.1% | – |
| CSc1cc2c(s1)c1cnn(Cc3ccccc3F)c(=O)c1n2C | – | 708 nM (active) |
| C[C@H]1CN(S(=O)(=O)c2ccc3c(c2)OCCO3)CCN1S(=O)(=O)c1c(F)cccc1F | 6.33% | – |
| O=S(=O)(c1ccc(Cl)cc1)N1CCN(S(=O)(=O)c2ccc3c(c2)OCCO3)CC1 | 8.08% | – |
| CC(C)c1cc2c(s1)c1cnn(Cc3ccccc3F)c(=O)c1n2C | – | 4470 nM (active) |
| Cc1cc2c(s1)c1cnn(Cc3c(F)c(F)cc(F)c3F)c(=O)c1n2C | 17.4% | – |
| C[C@@H]1CN(S(=O)(=O)c2ccc3c(c2)OCCO3)CCN1S(=O)(=O)c1c(F)cccc1F | 20.4% | – |
| Cn1c2cc(S(C)=O)sc2c2cnn(Cc3ccccc3F)c(=O)c21 (stereo unspecified) | – | 1120 nM (active) |
| O=C(c1ccc2c(c1)OCCO2)N1CCN(S(=O)(=O)c2c(F)cccc2F)CC1 | 14.2% | – |
| O=S(=O)(c1ccc2ccccc2c1)N1CCN(S(=O)(=O)c2c(F)cccc2F)CC1 | 6.77% | – |
| Cn1c2cc(C#N)sc2c2cnn(Cc3ccccc3F)c(=O)c21 | 11.7% | – |
| Cn1c2ccsc2c2cnn(Cc3ccccc3F)c(=O)c21 | – | 14100 nM (active) |
| COc1ccc(Cn2ncc3c4sc(C)cc4n(C)c3c2=O)cc1 | – | 631 nM (active) |
| O=S(=O)(c1c(F)cccc1F)N1CCN(S(=O)(=O)c2c(F)cccc2F)CC1 | – | inactive |
| CC(=O)c1cc2c(s1)c1cnn(Cc3ccccc3F)c(=O)c1n2C | – | 631 nM (active) |
| CCc1cc2c(s1)c1cnn(Cc3ccccc3F)c(=O)c1n2C | – | 5620 nM (active) |
| O=S(=O)(c1ccc2c(c1)OCCO2)N1CCN(S(=O)(=O)c2c(F)ccc(O)c2F)CC1 | 14.9% | – |
| O=S(=O)(NC1CCC(NS(=O)(=O)c2c(F)cccc2F)CC1)c1ccc2c(c1)OCCO2 (stereo unspecified) | – | inactive |
| O=S(=O)(c1ccc2c(c1)OCCO2)N1CCN(S(=O)(=O)c2ccc3c(c2)OCCO3)CC1 | – | inactive |
| CCCCCn1ncc2c3sc(C)cc3n(C)c2c1=O | 1.51% | – |
| O=C(c1c(F)cccc1F)N1CCN(S(=O)(=O)c2ccc3c(c2)OCCO3)CC1 | 12% | – |
| COc1ccc(S(=O)(=O)N2CCN(S(=O)(=O)c3ccc(OC)cc3)CC2)cc1 | -1.17% | – |
| O=S(=O)(c1ccc2c(c1)OCO2)N1CCN(S(=O)(=O)c2c(F)cccc2F)CC1 | 9.27% | – |
